In all, about 69,000 compounds went through this assay and about 8,600 (12%) showed an effect of 50% or more. The sample as a whole holds a higher share of strong results than the screen did.
test system: Plasmodium berghei; test: Screen against P. berghei liver stage (PbLuc), transformed with Luciferase, at 10uM; type: functional, HepG2; details: tested at 10 uM

First: O=c1occ(CN2CCOCC2)c(O)c1CN1CCOCC1
Second: O[C@H]1CN(Cc2ccnc(N3CCCC3)n2)CC[C@@]12CCCO2
The INHIBITION of the first is higher: 3.19% for the first, -14.2% for the second.

Going from CNS(=O)(=O)c1cccc(C(C)NCc2cccc(O)c2)c1 (stereo unspecified) to CNS(=O)(=O)c1cccc(C(C)NCc2cccc(OC)c2)c1 (stereo unspecified), the INHIBITION falls from 50.8% to 20.1%.

First: CCOc1ccc(CNC(C)c2cccc(S(=O)(=O)NC)c2)cc1 (stereo unspecified)
Second: CNS(=O)(=O)c1cccc(C(C)NCc2ccccc2)c1 (stereo unspecified)
The INHIBITION of the first is higher: 46.6% for the first, 11.8% for the second.

Going from CC(CO)NS(=O)(=O)c1cccc(C(C)C)c1 (stereo unspecified) to CNS(=O)(=O)c1cccc(C(C)NCc2nccn2C(C)C)c1 (stereo unspecified), the INHIBITION falls from 26.6% to 23.5%.

First: Cc1nc(CNC(C)c2cccc(S(=O)(=O)N(C)C)c2)no1 (stereo unspecified)
Second: CC(NCc1cccc(S(=O)(=O)N(C)C)c1)c1cccnc1 (stereo unspecified)
The INHIBITION of the first is higher: 39.7% for the first, 21.9% for the second.

Compared with CNS(=O)(=O)c1cccc(C(C)NCc2ccc(F)c(F)c2)c1 (stereo unspecified), CNS(=O)(=O)c1cccc(C(C)NCc2ccc(F)cc2F)c1 (stereo unspecified) is higher in INHIBITION: 59.4% for the first, 65.4% for the second.

Going from CNS(=O)(=O)c1cccc(C(C)NCc2ccc(C)c(C)c2)c1 (stereo unspecified) to CNS(=O)(=O)c1cccc(C(C)NCc2cccc(C)c2C)c1 (stereo unspecified), the INHIBITION falls from 62.8% to 52.6%.

First: CC(NCc1ccc(F)cc1)c1ccc(S(C)(=O)=O)cc1 (stereo unspecified)
Second: CNS(=O)(=O)c1cccc(C(C)NCc2ccncc2)c1 (stereo unspecified)
The INHIBITION of the first is lower: 25.5% for the first, 32.9% for the second.

First: O=S(=O)(C1CC1)N1CC[C@@H]2[C@@H]1CCN2Cc1cccs1
Second: CN1CCN([C@@H]2CCN(CC3CCOC3)[C@H]2Cc2cnn(C)c2)CC1 (stereo partly specified)
The INHIBITION of the first is higher: 33% for the first, -10.5% for the second.

Going from Cc1cccc(NC(=O)N2CCCn3cnc(CN(C)C(C)C)c3C2)c1 to Cc1cccc(C(=O)N2CC[C@@H]3CN(c4ncccn4)CCO[C@@H]3C2)c1, the INHIBITION rises from -6.3% to 4.27%.

Going from NC(=O)c1cnn2c(C3CCCN(C4CCOCC4)C3)ccnc12 (stereo unspecified) to O=C(c1ccncc1F)N1CC[C@@H]2CN(c3ncccn3)CCO[C@@H]2C1, the INHIBITION falls from 10.51% to -1.55%.

First: CCc1ccc(NC(=O)CC2Cn3ncnc3NC2=O)cc1 (stereo unspecified)
Second: CCN1CC(O)CN(C(=O)c2ccc(SC)cc2)CC1=O (stereo unspecified)
The INHIBITION of the first is lower: -4.76% for the first, 47.2% for the second.

Going from CCN1C(=O)[C@H]2CN(CC(C)C)C[C@H]2C12CCN(C(=O)NC(C)C)CC2 to COCC(=O)N1CCC2(CC1)COCCN2CCN(C)C, the INHIBITION rises from -16.9% to 0.547%.

Going from Cc1ccc(N2CCCC3(CCCC(=O)N3)C2)nn1 (stereo unspecified) to Fc1ccc(CN2CCCn3nnc(COCC4CC4)c3C2)cc1, the INHIBITION rises from 3.88% to 46.6%.

Compared with CCOCCCC(=O)NCCC(=O)N1CCN(c2ccccn2)CC1, CNC(=O)C1CN(C(=O)COc2ccccc2)Cc2cn(C)nc21 (stereo unspecified) is higher in INHIBITION: -39.5% for the first, 42.6% for the second.

Compared with c1ccc2nc(N3CCOC(Cn4cncn4)C3)cnc2c1 (stereo unspecified), Cc1ccccc1C(=O)N1CC[C@@H]2CN(c3ncccn3)CCO[C@@H]2C1 is higher in INHIBITION: -44.3% for the first, 47.4% for the second.

Compared with CCN(CC(=O)N(C)C)C(=O)c1nc(C)n(-c2ccccc2Cl)n1, CN(C)C(=O)c1nc(-c2ccc(S(C)(=O)=O)cc2)c2ccccn12 is higher in INHIBITION: -28.7% for the first, 17.6% for the second.

First: CCc1cc(CN(C)C(=O)c2cnn[nH]2)on1
Second: CCC1CCCCN1C(=O)Cn1nc(-c2cc(C)oc2C)cc(N)c1=O (stereo unspecified)
The INHIBITION of the first is lower: -47.9% for the first, 37.5% for the second.

Going from COc1ccccc1CNc1ncnc2c1NC(=O)CN2 to COc1ccc(CNc2cccnc2-n2cccn2)c(OC)c1OC, the INHIBITION rises from -79.3% to 41.5%.

Compared with O=C(NCc1nncn1C1CCCCC1)C1COc2ccccc2O1 (stereo unspecified), O=C(NCc1ccccc1)[C@H]1C[C@H]2CN(C(=O)NC3CCCC3)C[C@@H]1O2 is lower in INHIBITION: 35.4% for the first, 7.65% for the second.

Compared with CNS(=O)(=O)c1cccc(C(C)NCc2ccccc2OC)c1 (stereo unspecified), CNS(=O)(=O)c1cccc(C(C)NCc2ccc(C)o2)c1 (stereo unspecified) is higher in INHIBITION: -9.93% for the first, 35.4% for the second.

First: CNS(=O)(=O)c1cccc(C(C)NCc2ccsc2)c1 (stereo unspecified)
Second: CNS(=O)(=O)c1cccc(C(C)NCc2ccco2)c1 (stereo unspecified)
The INHIBITION of the first is lower: 36.3% for the first, 55.1% for the second.

Going from N#Cc1cccc(C(=O)N2CCc3c(COCC4CC4)cncc3C2)c1 to O=C(c1ccccc1)N1C[C@H]2CCC[C@@]2(COCc2ccncc2)C1, the INHIBITION falls from 18.7% to -4.88%.

Going from O=C(NC1CCCC1)N1CCCCC1c1nc(C2CC2)no1 (stereo unspecified) to O=C(c1cccc(F)c1)N1CC[C@@H]2CN(c3ncccn3)CCO[C@@H]2C1, the INHIBITION rises from 38.6% to 48.6%.

Compared with O=C(c1ccccc1F)N1CC[C@@H]2CN(c3ncccn3)CCO[C@@H]2C1, Cc1cnc(C(=O)N2CC[C@@H]3CN(c4ncccn4)CCO[C@@H]3C2)cn1 is lower in INHIBITION: 69.5% for the first, 56.7% for the second.

Compared with CN1CCCC1c1cncc(C(=O)NCc2ccccc2)n1 (stereo unspecified), Cc1csc(C(C)(C)NCc2ncc(-c3ccccc3)o2)n1 is lower in INHIBITION: 40.6% for the first, -20.3% for the second.

Compared with Cc1ccc(C(=O)NCCCNc2ccc(C(F)(F)F)cn2)cc1, O=C(NCCCNc1ccc(C(F)(F)F)cn1)c1ccc(F)cc1 is higher in INHIBITION: 51.85% for the first, 67.3% for the second.

Compared with O=C(NCCCNc1ccc(C(F)(F)F)cn1)c1ccc(F)cc1Br, O=C(NCCCNc1ccc(C(F)(F)F)cn1)c1ccc(F)cc1F is lower in INHIBITION: 82.6% for the first, -23.9% for the second.

Compared with O=C(NCCNc1ccc(C(F)(F)F)cn1)c1ccc(F)cc1Cl, O=C(NCCCNc1ccc(C(F)(F)F)cn1)c1ccccc1 is higher in INHIBITION: 3.73% for the first, 10.65% for the second.

Going from COc1ccc(C(=O)NCCCNc2ccc(C(F)(F)F)cn2)cc1 to CN(C)c1ccc(C(=O)NCCCNc2ccc(C(F)(F)F)cn2)cc1, the INHIBITION rises from 34.15% to 38.95%.

First: N#Cc1ccc(NCCNc2ccc(C(F)(F)F)cn2)nc1
Second: N#Cc1ccc(C(=O)NCCCNc2ccc(C(F)(F)F)cn2)cc1
The INHIBITION of the first is higher: 78.4% for the first, 42.7% for the second.

Compared with Nc1nccnc1C(=O)NCCCNc1ccc(C(F)(F)F)cn1, Cc1cc(NCCNc2ccc(C#N)cn2)nc(C)n1 is lower in INHIBITION: 25.55% for the first, -14.1% for the second.

First: Cc1ncsc1CN(C)Cc1cc2c(cc1OC(F)F)OCO2
Second: COC(=O)Cn1c(=O)[nH]c2cn(-c3cccc(C)c3)c(=O)n21
The INHIBITION of the first is higher: 34.9% for the first, -9.39% for the second.

From ChEMBL document CHEMBL4513216, “Probing the Open Global Health Chemical Diversity Library for Multistage-Active Starting Points for Next-Generation Antimalarials” (ACS Infect Dis, 2020)
